Out of some 370,000 compounds screened, about 4,800 (1.3%) were called active. The sample holds actives, similar compounds and a random draw of the others, so the mix is not that of the screen. Unmarked numbers belong to inactive results.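 The calls were made as follows: active = inhibition above about 21% made by adding two undisclosed values (limit read from the data); inactive = the rest.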
The compounds below were run against Protein arginine N-methyltransferase 1 (Homo sapiens) (UniProt Q99873) (assay: human PRMT1 activity-probe blockers – biochemical, fluorescence polarization, primary screen (AID 652257)). Conditions: recombinant PRMT1, activity-based probe fluorescence polarization; at 2.79 µM; active compounds read high.
Sequence of Protein arginine N-methyltransferase 1 (Homo sapiens) (Q99873 whole entry, looked up): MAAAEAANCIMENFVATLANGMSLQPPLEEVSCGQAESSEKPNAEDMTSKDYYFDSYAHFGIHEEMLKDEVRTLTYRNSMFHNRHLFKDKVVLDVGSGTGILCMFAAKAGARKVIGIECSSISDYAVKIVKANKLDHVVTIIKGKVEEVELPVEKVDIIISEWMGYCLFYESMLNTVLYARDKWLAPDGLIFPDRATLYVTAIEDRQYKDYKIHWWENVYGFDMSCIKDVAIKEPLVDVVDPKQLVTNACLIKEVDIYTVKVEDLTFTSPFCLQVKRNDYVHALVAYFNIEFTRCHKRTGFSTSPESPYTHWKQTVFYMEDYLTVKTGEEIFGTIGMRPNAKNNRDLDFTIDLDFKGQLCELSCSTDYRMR
Compound `Cc1cc(N2C(=O)C3CCCN3C2c2ccc(Cl)c(Cl)c2)no1` (stereo not given) has an inhibition of 1.57%.
Compound `CCOc1ccc(-c2cc(C)[n+](CCN(CC)CC)c(-c3ccc(OCC)cc3)c2)cc1` has an inhibition of 4.49%.
In the case of `COP(=O)(NS(=O)(=O)c1ccccc1)OC`, the inhibition is reported as -6.51%.
For `COC(=O)C1=C(c2cc3ccccc3s2)C[C@@H]2CC[C@H]1N2C(=O)NCc1cccc2ccccc12`, the inhibition was -3.89%.
With `Cc1cc(N2CCNC[C@@H]2C)ccc1N1CC[C@H](O)C1` the inhibition was 49.5% (active).
Work on `COc1ccc2c(c1)[C@@]13CCCCC1[C@@H](C2)NCC3` (stereo not given in full) yielded an inhibition of 0.98%.
Compound `CC(=O)C1(O)CCC2C3CCC4=C(Cl)C(=O)CCC4(C)C3CCC21C` (stereo not given) has an inhibition of -3.26%.
`Cc1cc(C=C2C(=O)NC(=O)NC2=O)c(C)n1-c1ccncc1` was tested, and the inhibition was 3.52%.
`COc1ccc(CCn2c(O)c(C=NC3CC3)c(=O)[nH]c2=O)cc1OC` gave an inhibition of 0.57%.
In the case of `O=C1NC(=O)N(Cc2ccco2)C(=O)/C1=C\c1ccc(-c2ccc(F)cc2)o1`, the inhibition is reported as 25% (active).
Compound `CC(C(=O)Nc1ccc(Cl)cc1Cl)N1CC=C(c2ccccc2)CC1` (stereo not given) has an inhibition of -2.84%.
With `O=C1NC(=O)N(c2ccccc2)C(=O)/C1=C/c1ccc([N+](=O)[O-])s1` the inhibition was 30.1% (active).
For `CO[C@H]([C@H](C)/C=C/N(C)C=O)[C@@H](C)C(=O)CC[C@H](C)[C@H](O)[C@H](C)[C@H]1OC(=O)/C=C/C(C)=C/[C@H](O)[C@H](OC)C[C@@H]2C=CC[C@@H](C[C@H](OC)[C@@]3(CO3)[C@@H](OC)C[C@@H](OC)[C@@H]1C)O2`, the inhibition was 1.29%.
For `Oc1cc2c(cc1CN1CCN(c3ccccc3)CC1)OCO2`, the inhibition was 24.3% (active).
In the case of `Clc1ccc([C@@H]2CC3CCC2N3)cn1` (stereo not given in full), the inhibition is reported as -1.63%.
`CCCCC(=O)N/N=C/c1c(O)n(CCC2=CCCCC2)c(=O)[nH]c1=O` was tested, and the inhibition was 4.46%.
`O=C(O)COc1ccccc1/C=C1\C(=O)NC(=O)N(CCC2=CCCCC2)C1=O` was tested, and the inhibition was 21.6% (active).
`CCOc1cccc(=NC2CCCCC2)c2c(C)[nH]c(C)c12` was tested, and the inhibition was 24.5% (active).
`O=C(N/N=C/c1c(O)n(C2CC2)c(=S)[nH]c1=O)c1ccccc1` showed an inhibition of 3.82%.
Compound `COc1ccc2c(c1)NP(=S)(c1ccccc1)N2` (stereo not given) has an inhibition of 14.7%.
With `CCOC(=O)CC(SP1(=S)OCC2(CCCCO2)C(C2CCCCO2)O1)C(=O)OCC` (stereo not given) the inhibition was 55.3% (active).
Work on `CC1C2Cn3c(nc4ccccc43)C1N(C)O2` (stereo not given) yielded an inhibition of 1%.
In the case of `CS(=O)(=O)N1CCC2CCNC2C1` (stereo not given), the inhibition is reported as -2.72%.
`COc1ccc(N2C(=O)/C(=C/c3ccco3)C(=O)NC2=S)cc1` was tested, and the inhibition was 41.9% (active).
For `Cc1cc(/C=C2/C(=O)NC(=O)N(Cc3ccco3)C2=O)c(C)n1-c1ccc(C(=O)O)cc1`, the inhibition was 42% (active).
`Cc1ccc(-n2c(C)cc(/C=C3\C(=O)NC(=O)N(C)C3=O)c2C)cc1C` showed an inhibition of 2.43%.
Work on `c1ccc(N2Cc3ccccc3-n3nncc3C2)nc1` yielded an inhibition of -1.49%.
Compound `CC(=NCC1CCCO1)c1c(O)n(-c2ccccc2)c(=O)[nH]c1=O` (stereo not given) has an inhibition of -2.12%.
With `CC(C)CN1CCN(Cc2ccccc2C(F)(F)F)CC1CCO` (stereo not given) the inhibition was 0.64%.
For `COP(=O)(OC)C(NC(=O)c1ccc(C)cc1)C(Cl)(Cl)Cl` (stereo not given), the inhibition was 1.17%.
With `CC(=O)c1c(O)n(C2CCCCCC2)c(=O)[nH]c1=O` the inhibition was 23.2% (active).
For `CCCOC(=O)C1C2c3ccccc3C(c3ccccc32)C1C(=O)O` (stereo not given), the inhibition was -2.66%.
Work on `ClC(Cl)(Cl)c1ccccc1` yielded an inhibition of -1.08%.
Work on `Cc1ccccc1CCC[C@@H](CC1CCCCC1)CN(C)C(=O)Oc1ccccc1` yielded an inhibition of 0.94%.
Compound `Brc1ccc2c(c1)CNCc1cnnn1-2` has an inhibition of -6.53%.
With `CC1CNCCN1c1ccc(Cl)cc1` (stereo not given) the inhibition was -2.9%.
`COP(=O)(Sc1ccccc1)C(Cc1ccccc1)NC(=O)OCc1ccccc1` (stereo not given) gave an inhibition of 15.9%.
With `O=S(=O)(c1ccccc1)N1CCC2CCNC2C1` (stereo not given) the inhibition was -4.47%.
`COc1ccccc1NC(=O)N1C[C@@H]2C[C@@H](C1)c1cccc(=O)n1C2` showed an inhibition of 1.82%.
`COc1cc(OC)cc(C(=O)NCCN2CCC3(CC2)C(=O)NCN3c2ccccc2)c1` gave an inhibition of 1.49%.
With `O=C(COC(=O)Cc1ccccc1)Nc1ccc(F)cc1` the inhibition was -1.27%.
`CN1CCC(N(C)Cc2cccnc2)CC1` was tested, and the inhibition was 11.7%.
With `CCOC(=O)c1c(-c2ccccc2)oc2ccc(OC(=O)N(C)C)cc12` the inhibition was 2.78%.
`C=CCN1C(=O)NC(=O)/C(=C/c2ccc(OCC(=O)Nc3ccc(C)cc3)cc2)C1=O` showed an inhibition of 2.43%.
`COc1ccccc1N=Nc1c(O)[nH]c(=S)[nH]c1=O` was tested, and the inhibition was -3.43%.
`Cc1ccc2c(c1)=C/C(=C\c1c(O)[nH]c(=O)[nH]c1=O)C(=O)N=2` showed an inhibition of 7.2%.
`CCN(CC)C(=O)[C@@H]1C=C2c3cccc4[nH]c(Br)c(c34)C[C@H]2N(C)C1` showed an inhibition of 9.48%.
In the case of `O=C1N=c2ccccc2=C/C1=C\c1c(O)[nH]c(=S)[nH]c1=O`, the inhibition is reported as 51.8% (active).
Work on `Fc1ccc(N2CCN(Cc3ccc4c(c3)OCO4)CC2)cc1` yielded an inhibition of -0.82%.
With `CC(C)c1ccc(O)c(CN2CCN(c3ccccc3)CC2)c1` the inhibition was -1.49%.
`COc1cc2nc(N3CCN(C(=O)[C@@H]4CCCO4)CC3)nc(N)c2cc1OC` showed an inhibition of -2.88%.
`CCOC(=O)C1(Cc2ccc(Cl)cc2)CCN(C(C)CCn2cccn2)CC1` (stereo not given) showed an inhibition of -1.84%.
With `CCC(C)NC1(c2ccccc2)CCCCC1` (stereo not given) the inhibition was -3.67%.
`Cc1c(Oc2cc(NN3CCCCC3)c([N+](=O)[O-])cc2[N+](=O)[O-])cccc1[N+](=O)[O-]` was tested, and the inhibition was 0.33%.
`CCC(=NCCc1ccccc1)c1c(O)n(C2CCCCC2)c(=O)[nH]c1=O` gave an inhibition of -0.77%.
